From PubChem BioAssay
This is a sample that favours compounds with a hit; in the whole collection about 3.5% have one here.
GPR151 activ – activates the human receptor GPR151. Q8TDV0. PathHunter beta-arrestin GPR151 cells, luminescence. activation, % at 11.2 µM. 1% of 650,000 active. AID 1508602; in the data active = activation above about 4.9%;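 note: 0% = median of compound wells and 100% = cells with positive control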
MITF primary – inhibitors of human MITF | O75030 | AlphaScreen MITF homodimerization, bead proximity signal | inhibition, % at 2.6 µM | 0.91% of 650,000 active | AID 1259374; in the data active = inhibition above about 50%;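 note: 0% = vehicle wells with protein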
TEAD-YAP inh – TEAD-YAP interaction inhibition; HEK-TIYL cells, TEAD-Gal4/YAP UAS-luciferase luminescence; inhibition, % at 9.12 µM; 1.4% of 640,000 active; in the data active = inhibition above about 32%;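 note: 0% = median of test compound wells and 100% = reference inhibitor wells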
FBW7 activator – human FBW7 E3 ligase activation, primary screen | normalized activity (activation), % at 26.1 µM | Q969H0 | 0.13% of 650,000 active | AlphaScreen FBW7–phospho-cyclin E peptide binding, activator screen; in the data active = normalized activity above about 1.9%;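 note: purified mutant Fbw7 with reduced substrate affinity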
Target sequence (Q969H0 whole entry, looked up): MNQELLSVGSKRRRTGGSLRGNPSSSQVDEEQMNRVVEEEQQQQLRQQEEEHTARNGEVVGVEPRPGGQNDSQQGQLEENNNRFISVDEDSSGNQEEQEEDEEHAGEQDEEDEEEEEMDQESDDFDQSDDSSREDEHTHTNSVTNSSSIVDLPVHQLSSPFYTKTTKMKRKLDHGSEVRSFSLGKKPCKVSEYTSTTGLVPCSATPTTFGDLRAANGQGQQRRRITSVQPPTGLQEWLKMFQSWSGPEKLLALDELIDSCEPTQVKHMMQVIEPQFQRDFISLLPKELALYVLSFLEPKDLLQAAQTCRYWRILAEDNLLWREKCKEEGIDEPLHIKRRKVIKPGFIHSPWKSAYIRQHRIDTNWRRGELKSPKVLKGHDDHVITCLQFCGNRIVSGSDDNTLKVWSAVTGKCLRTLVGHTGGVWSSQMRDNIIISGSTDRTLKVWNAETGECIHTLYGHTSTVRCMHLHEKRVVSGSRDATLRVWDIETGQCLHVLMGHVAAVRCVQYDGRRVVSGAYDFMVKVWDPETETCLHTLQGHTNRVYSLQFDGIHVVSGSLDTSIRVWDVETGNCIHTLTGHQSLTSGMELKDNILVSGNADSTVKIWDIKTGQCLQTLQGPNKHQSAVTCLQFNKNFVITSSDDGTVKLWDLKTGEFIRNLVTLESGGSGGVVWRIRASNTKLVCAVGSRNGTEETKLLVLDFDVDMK
An asterisk follows results filed as active.

CC1(C2CCN(C(=O)Cc3cscn3)CC2)NC(=O)N(Cc2ccc(F)cc2)C1=O (stereo not given) was read as GPR151 activ 0, MITF primary 2, TEAD-YAP inh 7 and FBW7 activator 0.
CC(C)n1nccc1-c1nnc(NC(=O)c2ccc(Cl)cc2Cl)o1 was read as GPR151 activ -1, MITF primary 3, TEAD-YAP inh 12 and FBW7 activator 0.
`CSc1nnc(NC(=O)c2ccc(C)cc2)s1` gave GPR151 activ -6, MITF primary 0, TEAD-YAP inh 76* and FBW7 activator 0.
COC(=O)c1cccc(OCC(O)Cn2c(C)nc3ccccc32)c1 (stereo not given) was read as GPR151 activ 1, MITF primary 5, TEAD-YAP inh 39* and FBW7 activator 0.
COc1ccc(C2CC(=O)c3c([nH]c(C(=O)OCCOC(C)C)c3C)C2)cc1 (stereo not given) was read as GPR151 activ 1, MITF primary 10, TEAD-YAP inh 3 and FBW7 activator 0.
`CCCCC(=O)NC(c1ccccc1Cl)c1ccc2cccnc2c1O` (stereo not given) gave GPR151 activ -2, MITF primary 31, TEAD-YAP inh 87* and FBW7 activator -2.
Cc1cc(/C=N/Nc2ncnc(N)c2[N+](=O)[O-])c(C)n1-c1ccccc1 was read as GPR151 activ -8, MITF primary 16, TEAD-YAP inh 83* and FBW7 activator -1.
CC(=O)c1ccc(N=Nc2ccc3nonc3c2N)cc1 was read as GPR151 activ 0, MITF primary 13, TEAD-YAP inh 50* and FBW7 activator 1.
For CCCOCc1cc(CN2CCN(C)CC2)c(O)c2ncccc12 the results were GPR151 activ -2, MITF primary 94*, TEAD-YAP inh 7 and FBW7 activator -1.
For O=C(CCc1cccnc1)N1CCC(c2[nH]ncc2-c2ccccc2)CC1 the results were GPR151 activ 3, MITF primary -3, TEAD-YAP inh -53 and FBW7 activator 0.
Screening CCOC(=O)C1CCN(C(=O)COc2ccc(C(C)C)cc2Br)CC1 returned GPR151 activ -1, MITF primary -7, TEAD-YAP inh 9 and FBW7 activator 0.
CC(C)N(CCc1ccncc1)C(=S)NCc1ccccc1 was read as GPR151 activ -1, MITF primary 13, TEAD-YAP inh -16 and FBW7 activator 0.
For Cc1ncn(-c2ccc(Nc3ncc4cccc(-c5ccn[nH]5)c4n3)cc2)n1 the results were GPR151 activ 0, MITF primary 9, TEAD-YAP inh 33* and FBW7 activator 1.
Screening COCCNc1ccnc2c(-c3ccc(C(=O)NC4CC4)cc3)cnn12 returned GPR151 activ 1, MITF primary -283, TEAD-YAP inh 1 and FBW7 activator 0.
`Cc1cc(C)c(C#N)c(SCc2nnc(-c3ccc(Cl)cc3)o2)n1` gave GPR151 activ -1, MITF primary 4, TEAD-YAP inh 29 and FBW7 activator 0.
CCN(CC)Cc1c(C(=O)N/N=C/c2cccc(OC)c2O)nnn1-c1nonc1N was read as GPR151 activ -1, MITF primary 60*, TEAD-YAP inh 14 and FBW7 activator 0.
Screening CC(=O)N1CCN(CC(=O)NC(c2ccccc2)c2ccccc2)CC1 returned GPR151 activ 0, MITF primary -4, TEAD-YAP inh 0 and FBW7 activator 6.2*.
`O=C1OCCC1Sc1nnc(-c2cccs2)n1-c1ccccc1` (stereo not given) gave GPR151 activ 1, MITF primary 1, TEAD-YAP inh 4 and FBW7 activator 0.
C(=N\n1cnnc1)/c1ccc(OCc2cccc3ccccc23)cc1 was read as GPR151 activ -1, MITF primary -8, TEAD-YAP inh -53 and FBW7 activator 0.
O=C(Cn1nnc2ccccc21)N/N=C/c1cc([N+](=O)[O-])ccc1O was read as GPR151 activ 0, MITF primary 73*, TEAD-YAP inh 9 and FBW7 activator 0.
Screening Cc1ccc(N2C(=O)SC(Nc3ccc(I)cc3)C2=O)cc1 (stereo not given) returned GPR151 activ -1, MITF primary -1, TEAD-YAP inh -2 and FBW7 activator 0.
Screening CCc1ccccc1-n1c(C)cc(/C=C2/C(=N)N3C=CSC3=NC2=O)c1C returned GPR151 activ -1, MITF primary 9, TEAD-YAP inh 62* and FBW7 activator 0.
For CCOc1ccc(/C=C2\C(=O)NC(=O)N(c3ccccc3F)C2=O)cc1Cl the results were GPR151 activ -1, MITF primary 5, TEAD-YAP inh 7 and FBW7 activator 0.
